Each sequence was assayed against GLA (assay: pooled miR-30 sensor sort-seq; sequence = guide strand). Conditions: shRNA.
Note: reference of the scale not given here.

Row | Sequence | sensor-assay potency score (higher = more potent)
1 | TGTCACAGTAACAACCATCAAA | -0.951
2 | TTACTTGCTGATTCCAGCTGAG | 0.0513
3 | AACTGTCACAGTAACAACCATC | -1.1
4 | TAGACATGAATAAAGGAGCAGC | -0.359
5 | TTTTATTTCCAACATCTGCATA | -1.26
6 | TTAACCTTGAAGTCCATTCATA | -0.885

These sequences were tested against GLCE in the same assay as above. Conditions: shRNA.

Row | Sequence | sensor-assay potency score (higher = more potent)
7 | TTGCATATAGTATTTGATCTAA | -0.789
8 | TTTGTTAACAGATAGGCCCTGA | 0.615
9 | TACCATACTGTTATCATCGAGT | 0.0428
10 | TTTAACATCAAAGTGAACTCAA | 0.589
11 | TTATTTTGAACATCGGCACTGG | 0.23
12 | TAACATATGGTATATAACCCAC | -0.994
13 | TAAAAGGTCAAACTTGACCTTC | -0.602
14 | TAAAAAGTTGAACACAGTCTGC | -0.82
15 | TCAAACTTGACCTTCATCCAGA | -0.0575
16 | TTACTAGCCAATCACTAGCAGC | -1.01
17 | TAACATGTGCACATTGTGCTTA | 0.792
18 | TTACCTTTTGCAATCAACCTAA | 0.22

The sequences below were run against GLI3 in the same assay as above. Conditions: shRNA.

Row | Sequence | sensor-assay potency score (higher = more potent)
19 | TTTTTCTTTTCAGTGGTCGTGG | 0.0526
20 | TTTGGTCATAGAACTGACCAGA | -0.608
21 | TTGTCGGCTTAGGATCTGCTGA | -0.967
22 | TATACTACCTCCATCGGTCAGA | -0.385
23 | TTTCGTGTCTTGCTGACTGAAG | -0.362
24 | TTGAGAATCGTGACCAAGGAGT | -0.494
25 | TTGATCTTGGACCTCTTGTTGT | -0.765
26 | TTTGAGTGTAACAATACTGATT | -0.904
27 | TCTGATGATAGTATTCTGCTGG | 0.381
28 | TTGTGTCACTGAGCTGTCCTGA | -0.401

Each sequence was assayed against GLIPR2 in the same assay as above. Conditions: shRNA.

Row | Sequence | sensor-assay potency score (higher = more potent)
29 | TTTCCTGTCTGATCATAGGATG | -0.835
30 | ATAGTTCTTGATTTCACTGTAC | 0.205
31 | TTCTTCCATACCATGGCCGTGA | -1.01
32 | TATCTGGCCACCACAAAGGAGG | -1.73
33 | TATAGTTCTTGATTTCACTGTA | 0.562
34 | TTCTTGCAGAGCTTCAGTGGGG | -0.474
35 | TGCTTGAGGATCCTCGTGCTGG | -0.832
36 | TCATTGACAACATTCCCCGCTG | -0.0819
37 | TTCTTGATTTCACTGTACCATC | -1.16
38 | TTGACAACATTCCCCGCTGGGA | -0.899
39 | ATCTTCTTGGTGTTCTTCCATA | -1.63
40 | TTATAGTTCTTGATTTCACTGT | 0.709

— the OligoGym collection
